Screening results from PubChem.
aSyn rescue = qHTS of alpha-syn Inhibitors | actives 0.14% (n = 370,000) | AID 652106, 2013 | Potency, µM (titrated, usually from 46.1 µM), without a hit: at the highest dose growth rescue (activation), actives largely listed as activators | Yeast expressing alpha-synuclein, growth rescue, BacTiter-Glo, 24 h; note: % of control where 0% means no effect; nearly all actives have a fitted effect of over 65% in size
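Galactose-induced alpha-syn yeast (OD600=0.02, raffinose-pregrown) + pinned cpd, 24 hr, 30 deg C; growth by BacTiter-Glo luminescence. Growth restoration scores as activation.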
Abeta yeast res = qHTS for compounds that reverse cellular toxicity of Amyloid beta (A-beta) peptide in yeast: Primary Screen. AID 1347071, 2019. actives 0.063% (n = 410,000). Potency, µM (highest dose often 46.1 µM), usual class: activators. yeast expressing A-beta42, growth rescue, OD600, 48 h; response scale: 0% DMSO, 100% iron-clioquinol control; note: nearly all actives have a fitted effect of over 55% in size
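Growth rescue measured by 600 nm absorbance after 48 h yeast culture at 30 C with compound. Values normalized between DMSO and an equimolar ferric chloride plus clioquinol control.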
FUS suppressor = qHTS for Suppressors of FUS Proteinopathy: Primary screen using FUS-linked yeast assay | S. cerevisiae FUS-expressing, growth rescue, OD600, 24 h | Potency, µM (doses to about 76.6 µM), actives largely listed as activators | actives 0.24% (n = 390,000);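 note: plate controls were DMSO vehicle for no effect and reference control for full effect; nearly all actives have a fitted effect of over 55% in size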
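Restored growth of FUS-toxic S. cerevisiae, read as 600 nm absorbance after 24 h at 30C in galactose medium (starting OD 0.005). Controls CP55940 and DMSO.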
TDP-43 yeast inh = qHTS of TDP-43 Inhibitors. TDP-43 expressing yeast growth rescue, BacTiter-Glo, 24 h. Potency, µM (top dose mostly 46.1 µM), without a hit: at the highest dose growth rescue (activation), usual class: activators. actives 1.8% (n = 410,000). AID 652104, 2013; note: % of control where 0% means no effect; nearly all actives have a fitted effect of over 50% in size
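Yeast cells expressing TDP-43 under galactose induction are exposed to compounds for 24 hr at 30 deg C. BacTiter-Glo luminescence measures growth, so protective compounds score as activators.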
Mito fusion act = qHTS Assay for Small Molecule Inhibitors of Mitochondrial Division or Activators of Mitochondrial Fusion; S. cerevisiae fusion-defective mutant growth rescue, CellTiterGlo 48 h; Potency, µM (titrated, usually from 46.1 µM), for the others: at the top dose growth rescue (activation), usual class: activators; actives 0.23% (n = 320,000); AID 485298, 2010; note: % of control where 0% means no effect; nearly all actives have a fitted effect of over 45% in size
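Read-out: ATP-based luminescence (CellTiterGlo, 10 min ambient) reporting growth of fusion-defective ts yeast after 48 hours at 37C on glycerol/ethanol YPEG medium in the presence of compound.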
* marks the source's active call; other numbers are inactive results; [ ] = remark or other dose. Sampled rows, rich in hits. Any-hit rate of the full collection: about 2.2%. Calls come from the whole dose curve; as a rule, active = well fitted curve in the direction sought with a large enough effect; inconclusive = small, poorly fitted or top-dose-only effect, or another doubt; inactive = no such curve, though single readings can be large; an effect the other way counts as inactive or inconclusive. Potency is the fitted concentration of half-maximal effect.

`Cc1nc(Sc2ccccc2)c(C#N)c(C)c1[N+](=O)[O-]` gave aSyn rescue 1%, Abeta yeast res inconclusive, FUS suppressor inactive, TDP-43 yeast inh 7.1µM* and Mito fusion act -9%.
For CC1(C(=O)NCc2cccc(C(F)(F)F)c2)CCN1Cc1ccc(-c2ccccc2)o1 (stereo not given) the results were aSyn rescue 20µM*, Abeta yeast res inactive, FUS suppressor inactive and TDP-43 yeast inh -26%.
Screening Cn1nc(C(C)(C)C)cc1C(=O)N1CCCCC1c1cc(C(=O)Nc2cccc3c2CCCC3)no1 (stereo not given) returned aSyn rescue 8%, Abeta yeast res inactive, FUS suppressor 32µM* and TDP-43 yeast inh 7%.
Screening CC12CCC(=O)C=C1CCC1C2CCC2(C)C(c3csc(N)n3)CCC12 (stereo not given) returned aSyn rescue 18µM*, Abeta yeast res inactive, FUS suppressor inconclusive and TDP-43 yeast inh 14%.
Screening O=C(N/N=C\c1c(O)ccc2ccccc12)c1cncc(Br)c1 returned aSyn rescue 20µM*, Abeta yeast res inconclusive, FUS suppressor inactive, TDP-43 yeast inh 19% and Mito fusion act -2%.
For COc1ccc(NC(=O)c2ccc(-c3ccccc3C(F)(F)F)o2)cc1 the results were aSyn rescue -13%, Abeta yeast res inactive, FUS suppressor inactive, TDP-43 yeast inh 13µM* and Mito fusion act inconclusive.
Cc1nc2cccnc2n1C1CCN(C(=O)Nc2ccccc2C(F)(F)F)CC1 was read as Abeta yeast res inactive, FUS suppressor inactive and TDP-43 yeast inh 16%.
`CC1c2cc3c(cc2CCN1CC(=O)Nc1ccccc1)OCCCO3` (stereo not given) gave aSyn rescue 0%, Abeta yeast res inactive, FUS suppressor inactive, TDP-43 yeast inh 4% and Mito fusion act -3%.
Fc1ccc(NCc2cccn2-c2nnc(N3CCOCC3)s2)cc1 was read as aSyn rescue 26%, Abeta yeast res inactive, FUS suppressor inactive and TDP-43 yeast inh 26%.
`Cc1ccc(-c2nc3cnccn3c2Nc2ccc3c(c2)OCO3)cc1` gave aSyn rescue 5%, Abeta yeast res inactive, FUS suppressor inactive, TDP-43 yeast inh inconclusive and Mito fusion act -6%.
Screening COc1cc(NC(=O)CSc2nc3c(c(=O)n(C)c(=O)n3C)n2C)cc(OC)c1 returned aSyn rescue 5%, Abeta yeast res inactive, FUS suppressor inactive, TDP-43 yeast inh 10% and Mito fusion act -6%.
For Cc1ccc(CNC(=O)c2ccc(N3CCC4(CC3)CC(c3ccccc3)=NO4)c(NC(=O)c3ccco3)c2)cc1 the results were aSyn rescue -2%, Abeta yeast res inactive, FUS suppressor 18µM*, TDP-43 yeast inh 21% and Mito fusion act -2%.
`O=S(=O)(N=C(NS(=O)(=O)c1ccc(Cl)cc1)c1ccccc1)c1ccc(Cl)cc1` gave aSyn rescue -2%, Abeta yeast res inactive, FUS suppressor inactive and TDP-43 yeast inh 11µM*.
`Cc1ccc(-n2cnc3c(=O)[nH]cnc32)cc1` gave aSyn rescue -1%, Abeta yeast res inactive, FUS suppressor inactive and TDP-43 yeast inh -16%.
Screening COc1cc(/C=N/N2CCOCC2)ccc1OCc1ccccc1 returned aSyn rescue -8%, Abeta yeast res inactive, FUS suppressor inactive, TDP-43 yeast inh -13%[9.22 µM] and Mito fusion act 6%.
`CCc1ccc(OCC(=O)NNC(=O)c2cnccn2)c(Br)c1` gave aSyn rescue inconclusive, Abeta yeast res 25µM*, FUS suppressor inactive, TDP-43 yeast inh 25µM* and Mito fusion act -1%.
For CC(=O)Nc1ccc(C(=O)N2c3ccccc3N=C(c3ccc4c(c3)OCO4)C2C(=O)NCc2ccccc2)cc1 (stereo not given) the results were aSyn rescue -11%, Abeta yeast res inactive, FUS suppressor 13µM* and TDP-43 yeast inh 7%.
`Oc1ccc(-c2nccc(-c3cccs3)n2)cc1` gave aSyn rescue -2%, Abeta yeast res inactive, FUS suppressor inactive, TDP-43 yeast inh 13µM* and Mito fusion act 6%.
For COc1ccccc1C1CCN(C(=O)c2cccc([N+](=O)[O-])c2)CC1 the results were aSyn rescue 1%, Abeta yeast res inactive, FUS suppressor inactive, TDP-43 yeast inh 16µM* and Mito fusion act 6%.
For O=C(C1CCN(S(=O)(=O)c2ccccc2F)CC1)N1CCc2ccccc21 the results were aSyn rescue 15%, Abeta yeast res inactive, FUS suppressor inactive, TDP-43 yeast inh 13µM* and Mito fusion act 8%.
For CCN(C(=O)COC(=O)c1ccc(O)cc1)c1cccc2ccccc12 the results were aSyn rescue 29%, Abeta yeast res 7.9µM*, FUS suppressor inactive and TDP-43 yeast inh inconclusive.
Screening CC(=O)Nc1ccc(S(=O)(=O)NCc2cccn2Cc2cccc(C)c2)cc1 returned Abeta yeast res inactive, FUS suppressor inactive and TDP-43 yeast inh 16%.
`Cc1ccc(-c2csc(NC(=O)C3=COCCO3)n2)cc1` gave aSyn rescue 0%, Abeta yeast res inactive, FUS suppressor inactive, TDP-43 yeast inh inconclusive and Mito fusion act -4%.
`COc1cccc(CNC(=O)CCCN2C(=O)C(c3ccccc3)Oc3cccnc32)c1OC` (stereo not given) gave aSyn rescue 4%, Abeta yeast res inactive, FUS suppressor inactive, TDP-43 yeast inh -3% and Mito fusion act -2%.
`Cc1cccc(-n2cc(-c3ccccc3)c3c(NC4CCCC4)ncnc32)c1` gave Abeta yeast res inactive, FUS suppressor inactive and TDP-43 yeast inh 20µM*.
Screening Cc1ccc(OCc2ccc([N+](=O)[O-])cc2)c([N+](=O)[O-])n1 returned aSyn rescue 2%, Abeta yeast res inactive, FUS suppressor inactive, TDP-43 yeast inh 21% and Mito fusion act 3%.
COc1ccccc1CNC(=O)c1cnc(N2CCCC2)nc1C was read as Abeta yeast res inactive, FUS suppressor inactive and TDP-43 yeast inh inconclusive.
Screening O=C(N/N=C/c1ccncc1)c1ccccc1OCc1ccc(Br)cc1 returned aSyn rescue 26%, Abeta yeast res inactive, FUS suppressor inactive, TDP-43 yeast inh 32µM* and Mito fusion act inconclusive.
For CCc1nc(SCc2cc(=O)c3cc(F)ccc3[nH]2)n[nH]1 the results were Abeta yeast res inactive, FUS suppressor inactive and TDP-43 yeast inh 11%.
For O=C(Nc1ccc(S(=O)(=O)N2CCOCC2)cc1)C1CCN(S(=O)(=O)c2ccc(F)cc2)CC1 the results were aSyn rescue -4%, Abeta yeast res inactive, FUS suppressor inconclusive, TDP-43 yeast inh 14µM* and Mito fusion act 5%.
CC1(Cc2ccc(F)cc2)C(=O)Nc2c(Cl)ccc(Cl)c21 (stereo not given) was read as aSyn rescue 11µM*, Abeta yeast res inactive, FUS suppressor inactive and TDP-43 yeast inh 26%.
